Bioassay records as filed in PubChem.
D3 ag: agonists of human D3 dopamine receptor; P35462; D3R DiscoveRx beta-arrestin cells, luminescence, 90 min; max activation, %; 410,000 compounds, 0.58% hits; AID 652048; in the data active = max activation above about 30%; also: 0% is about no effect
Target sequence (P35462 whole entry, looked up): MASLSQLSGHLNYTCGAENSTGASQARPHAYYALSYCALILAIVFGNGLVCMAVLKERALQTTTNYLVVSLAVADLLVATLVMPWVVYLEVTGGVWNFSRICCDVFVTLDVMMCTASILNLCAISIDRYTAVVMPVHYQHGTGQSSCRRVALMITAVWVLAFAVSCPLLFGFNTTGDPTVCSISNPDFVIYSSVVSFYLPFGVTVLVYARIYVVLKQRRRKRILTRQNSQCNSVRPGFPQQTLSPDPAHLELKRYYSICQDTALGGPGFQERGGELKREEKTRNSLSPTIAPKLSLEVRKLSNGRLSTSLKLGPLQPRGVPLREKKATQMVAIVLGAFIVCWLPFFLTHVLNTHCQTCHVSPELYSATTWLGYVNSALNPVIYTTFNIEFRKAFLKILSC
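Cells at 1500/well, incubated overnight, then treated with pinned compounds (dopamine as control) for 90 min at 37 degrees C. DiscoveRx reagent added for 30 - 60 minutes at room temperature; luminescence read.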
B2AR arrestin: recruits beta-arrestin to the human beta2-adrenergic receptor; beta-arrestin recruitment to beta2AR, cell-based reporter; 330,000 compounds, 0.02% hits; Potency, µM (titrated, usually from 46.1 µM), inactives show at the top dose activation, actives largely listed as activators; P07550; AID 492947;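 also: potency is read from the fitted curve at half-maximal effect; 0% = DMSO controls and full agonism = EC100 isoproterenol or metaproterenol; nearly all actives have a fitted effect of over 65% in size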
BRCA1 expr act: BRCA1 expression activation | Potency, µM (highest dose often 46.1 µM), inactives show at the top dose activation, actives largely listed as activators | 380,000 compounds, 1.1% hits | AID 624202 | MCF7-BRCA1-FFLuc reporter, luminescence, 48 h; response scale: scaled: vehicle 0%, 10 µM genistein 100%; also: potency is read from the fitted curve at half-maximal effect; nearly all actives have a fitted effect of over 80% in size
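48 h compound treatment of MCF7-BRCA1-FFLuc cells (phenol-red free MEM, 37 °C), then 15 min with luciferase substrate and luminescence imaging.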
RGS4 inh: inhibitors of human regulator of G protein signaling 4; P49798; Potency, µM (titrated, usually from 114 µM), for the others: top-dose activity change, negative = inhibition, usual class: inhibitors; 390,000 compounds, 0.039% hits; Transcreener GDP fluorescence polarization, RGS4-accelerated GTP hydrolysis; AID 504845; also: potency is read from the fitted curve at half-maximal effect; % is scaled to controls: 0 for no effect and ±100 for the full control effect; nearly all actives have a fitted effect of over 75% in size
Target sequence (P49798 whole entry, looked up): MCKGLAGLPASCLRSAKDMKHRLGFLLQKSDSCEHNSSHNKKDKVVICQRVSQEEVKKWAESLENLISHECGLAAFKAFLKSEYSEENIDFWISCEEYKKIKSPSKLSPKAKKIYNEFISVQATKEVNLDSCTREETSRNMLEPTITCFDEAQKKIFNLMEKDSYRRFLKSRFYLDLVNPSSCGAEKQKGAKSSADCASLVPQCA
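MLSMR compounds (23 nl, pin-transferred) preincubated 10 min at room temperature with a 500nM (2x) first reagent, then RGS4 at 900nM (2x) plus Transcreener GDP mix added; fluorescence polarization (620/688 nm) read before and after 90 min at 30 °C.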
PTHR1 ag: agonists of human PTHR1 parathyroid hormone receptor | Q03431 | HEK293 GP2 PTHR1 cells, GloSensor cAMP luminescence, 1 h | Potency, µM (top dose mostly 115 µM), without a hit: at the top dose activation, actives largely listed as activators | 410,000 compounds, 0.075% hits | AID 743266; also: potency is read from the fitted curve at half-maximal effect; nearly all actives have a fitted effect of over 55% in size
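HEK-293-derived GP2 cells expressing PTHR1 and a GloSensor cAMP reporter, 3,000/well, plated overnight, given luciferin plus IBMX (each 0.5 mM as added) for 1 h at 37 °C, then compound for 1 h at 37 °C. Luminescence was read after 15 min at room temperature.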
D3 antag: D3 dopamine receptor (human) antagonism; P35462; D3R cells, DiscoveRx beta-arrestin luminescence, antagonist mode; active compounds read low; max response, negative = inhibition, %; 360,000 compounds, 2.5% hits; in the data active = max response below about -50%; inconclusive = no clear call, values can overlap the other calls; also: % is scaled to controls: 0 for no effect and ±100 for the full control effect
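Cells expressing the human receptor were seeded at 1500 cells/well, incubated overnight at 37 degrees C in 5% CO2, then exposed to library compounds with dopamine controls for 90 minutes at 37 degrees C before luminescent detection.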
* = called active by the depositor; i = inactive; ? = inconclusive; nt = no result shown; [ ] = another dose, or the depositor's remark. The list is not random: actives were taken first. Their share in the collection is about 3.7%. Unless noted, calls follow the shape of the dose curve; as a rule, active = well fitted curve in the direction sought with a large enough effect; inconclusive = small, poorly fitted or top-dose-only effect, or another doubt; inactive = no such curve, though single readings can be large; an effect the other way counts as inactive or inconclusive.

SMILES	D3 ag	B2AR arrestin	BRCA1 expr act	RGS4 inh	PTHR1 ag	D3 antag
CCN1CCN(C(=O)c2ccc3c(c2)N(Cc2ccccc2F)C(=O)c2ccccc2S3(=O)=O)CC1	-18	1%	3%	?	i	-61*
COc1ccc(-c2nc(C(=O)NCC3CCCO3)cc3c2[nH]c2ccccc23)cc1 (stereo unspecified)	34*	14%	-73%	2%	i	69
CCN(CC)S(=O)(=O)c1ccc(Cl)c(C(=O)OC2CC(C)OC2=O)c1 (stereo unspecified)	32*	-1%	21%	-7%	i	12
Cc1cccc(OCCn2c(=O)sc3ccccc32)c1	-4	0%	3.5µM*	-7%	-25%	3
CCCCN=C(Nc1ccc(Cl)cc1)c1cccnc1	-9	-1%	-12%[1.84 µM]	-18%	-13%	-64*
Cc1cc(Cl)cc(C)c1OCC(=O)N1CCN(c2ncccn2)CC1	6	0%	-27%	7%	-29%	16
NS(=O)(=O)c1ccc(N=Nc2ccc(=O)[nH]c2O)cc1	-16	-1%	-7%	-47%	i	-102*
O=C(O)c1cccc(Nc2cc(Cl)c3nonc3c2[N+](=O)[O-])c1	-10	0%	-13%	-69%[56.9 µM]	-52%	?
Cc1ccc(NC(=O)Cn2c(=O)n(Cc3nc(C)no3)c(=O)c3cc4c(cc32)OCO4)c(Cl)c1	7	nt	nt	6%	-18%	nt
COc1cc(C)ccc1OCc1cc(C(=O)N2C[C@H]3CC[C@H]2C3)no1	8	0%	17%	3%	i	11
CCCN1CCC(=O)N(CCSc2ccc(Br)cc2)CC1	nt	nt	nt	-5%	nt	nt
CC(C(=O)NN=C(c1ccccc1)c1ccccc1)N1CCOCC1 (stereo unspecified)	2	0%	-2%	-13%[56.9 µM]	-2%	11
Cc1ccccc1NC(=O)c1cc(=O)c2ccccc2o1	2	0%	45%	-10%	i	-19
CCCNC(=O)c1ccc2c(=O)c(O)c(-c3cccc(Br)c3)[nH]c2c1	3	0%	-61%	-5%	-7%	0
COc1ccc(CCC(C)NCc2cc(OC)cc(OC)c2)cc1 (stereo unspecified)	-6	0%	-18%	-24%	-25%	13
CN1CCC(=C(c2ccccc2)c2ccc(Br)cc2)CC1	-26	nt	-28%	25%	i	-99*
CCC[C@@]1(CCc2ccccc2)CC(O)=C([C@H](CC)c2cccc(NS(=O)(=O)c3ccc(C(F)(F)F)cn3)c2)C(=O)O1	5	nt	nt	nt	nt	nt
C#CCNC(=O)C1=C[C@H](c2ccc(Br)cc2)C[C@H](OCCCCO)O1	-30	0%	-9%	-8%	-2%	?
CCN(CC)c1ccc(/C=N/N2CCOCC2)c(O)c1	-2	2%	6.3µM*	-22%	i	-9
O=C(Nc1ccccc1)c1nnn(Cc2ccccc2)c1NC(=O)C(F)(F)F	-2	-1%	?	22%[56.9 µM]	-11%[57.5 µM]	-23
CC(=O)C1=C(C)NC2=C(C(=O)c3ccccc32)C1c1ccccc1 (stereo unspecified)	-8	0%	-1%	-27%	-26%	-52*
OC(CN1CCN(c2ccccc2)CC1)c1c[nH]c2ccccc12 (stereo unspecified)	-8	-1%	-18%	-7%	i	-54*
Cc1ccnc(N(C(=O)Nc2ccccc2)C2=NCC(C)(C)S2)c1	8	0%	3.2µM*	15%	-2%	2
CC(C)(C)OC(=O)N/N=C/c1ccc(Br)cc1	0	0%	3.5µM*	-34%	-16%	-1
O=C(CCn1nnc2ccccc21)N1CCC(O)(c2cccc(F)c2)CC1	1	0%	0%	?	i	?
SMILES	D3 ag	B2AR arrestin	BRCA1 expr act	RGS4 inh	PTHR1 ag	D3 antag
C(=C\c1ccccc1)/CN1CCN(c2ncnc3c2oc2ccccc23)CC1	40*	1%	-60%	13%	-10%[57.5 µM]	8
C[C@@H]1COC(=O)CCC/C=C\C[C@@H](CC(=O)N(CCO)Cc2ccccc2)C(=O)N1	1	-1%	13%	7%	-4%	0
CC1=NOC(=O)/C1=C\c1ccc(-c2cc(Cl)ccc2Cl)o1	-6	0%	-30%	-71%	-12%	-63*
CCOC(=O)C(NC(=O)Nc1ccc(F)cc1)(OCC)C(F)(F)F (stereo unspecified)	-7	-1%	-7%	4%	i	-53*
CN(C)c1ccc(/C=N/n2c(-c3ccccc3Br)n[nH]c2=S)cc1	-5	-1%	-1%	-15%	-9%	-9
COc1ccc(OC)c(S(=O)(=O)NCc2cccn2Cc2cccc(C)c2)c1	1	nt	0%	-25%	-38%	nt
CC(=O)Nc1ccc(NCc2nnc3n2CCCCC3)cc1	3	nt	0%	-5%	i	nt
CCC(=O)NCc1csc(-c2cccs2)n1	-3	0%	55%	0%	9%	-16
Cc1ccc(NC(=O)c2oc3ccccc3c2NC(=O)C2CCCCC2)cc1	0	nt	-86%	1%	-12%	nt
COc1ccc(-c2coc3c(C(=O)Nc4cccc(NS(C)(=O)=O)c4)cccc23)c(C)c1	3	nt	40%	nt	-10%	26
Cc1ccc(NC(=O)c2cccs2)cc1	0	0%	2.2µM*	8%	-30%	?
CN1CCN(C(=O)CN(Cc2ccc(Cl)cc2)S(C)(=O)=O)CC1	7	0%	-6%	-19%	i	-10
COc1cc(/C=N\n2nnnc2N)ccc1OCc1ccc(F)cc1	-9	0%	20%	-24%	i	-54*
CCOC(=O)C1(Cc2cccc(OC)c2)CCCN(C(=O)c2ccc(OC)o2)C1 (stereo unspecified)	2	0%	?	-7%	-32%	2
Cc1ccc(SCC(=O)NCCSC(C)(C)C)cc1	1	1%	8.9µM*	11%	-9%	10
Cc1ccc(C(=O)Oc2cc(C)n(C)c(=O)c2)cc1	35*	4%	-22%	-25%	-17%[57.5 µM]	91
O=S(=O)(c1ccc(Cl)cc1)c1snnc1-c1ccccc1	-10	-1%	-85%	-4%	-20%[57.5 µM]	-64*
COc1ccc2[nH]c3c(=O)n(CCCCC(=O)NCCN4CCCC4)c(=S)[nH]c3c2c1	-33	0%	0%	-31%	22%[57.5 µM]	-96*
O=C(c1ccco1)N1CCN(Cc2cccc(F)c2)CC1	36*	0%	33%	9%	i	-30
O=C(COC(=O)c1ccc[nH]c1=O)NC1CC1	2	0%	-16%	6%	i	-1
Brc1ccc(-c2nc3ccccn3c2Nc2ccc3c(c2)OCCO3)o1	-11	nt	nt	-13%	-80%	nt
CCN(CC)CCC(C)OC(c1ccccc1)c1ccccc1 (stereo unspecified)	-4	-1%	-34%	-20%	i	-53*
